Gal4-VP16 FLuc: Gal4-VP16 reporter inhibition counter-screen | Potency, µM (titrated, usually from 53.6 µM), for inactives: at the top dose activity, negative = inhibition, usual class: inhibitors | 310,000 tested, 3.5% active | Drosophila S2 Gal4-VP16 UAS-luciferase, luminescence, 20 h;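 further: Gal4-VP16 expression switched on by copper sulfate through the metallothionein promoter; nearly all actives have a fitted effect of over 50% in size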
TDP1 cell noCPT: qHTS for Inhibitors of human tyrosyl-DNA phosphodiesterase 1 (TDP1): qHTS in cells in absence of CPT | DT40 Tdp1-/- hTDP1 cells, no CPT, ATP luminescence, 48 h | Potency, µM (titrated, usually from 46.2 µM), for the others: at the top dose activity change, negative = growth inhibition, most hits filed as inhibitors | 420,000 tested, 15% active | AID 686978, 2013; further: nearly all actives have a fitted effect of over 55% in size
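Compound effects on proliferation are scored in DT40 Tdp1-/-;hTDP1 cells in the absence of CPT. ATP levels (CellTiter-Glo luminescence) are recorded after a ≥48 hr, 37 °C incubation.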
ALOX12 inh: blocks human arachidonate 12S-lipoxygenase | purified 12hLO, xylenol orange hydroperoxide absorbance | Potency, µM (titrated, usually from 108 µM), for inactives: at the highest dose activity change, negative = inhibition, usual class: inhibitors | P18054 | 580,000 tested, 1.1% active
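Purified human 12hLO (150 nM final) in 25 mM Hepes, 0.01% Triton X-100, pH 7.0 was preincubated 15 min at room temperature with compound. Then 40 uM arachidonic acid was added, 30 min. Hydroperoxide was read by Fe-XO absorbance ratio 573/405 nm.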
RORgamma inh: ROR gamma (mouse) transcription inhibition; P51450; Drosophila S2 Gal4-RORgamma UAS-luciferase reporter, 20 h; Potency, µM (doses to about 53.6 µM), without a hit: top-dose activity change, negative = inhibition, usual class: inhibitors; 310,000 tested, 5.4% active; further: nearly all actives have a fitted effect of over 60% in size
Target sequence (P51450 whole entry, looked up, the tested form may be a part): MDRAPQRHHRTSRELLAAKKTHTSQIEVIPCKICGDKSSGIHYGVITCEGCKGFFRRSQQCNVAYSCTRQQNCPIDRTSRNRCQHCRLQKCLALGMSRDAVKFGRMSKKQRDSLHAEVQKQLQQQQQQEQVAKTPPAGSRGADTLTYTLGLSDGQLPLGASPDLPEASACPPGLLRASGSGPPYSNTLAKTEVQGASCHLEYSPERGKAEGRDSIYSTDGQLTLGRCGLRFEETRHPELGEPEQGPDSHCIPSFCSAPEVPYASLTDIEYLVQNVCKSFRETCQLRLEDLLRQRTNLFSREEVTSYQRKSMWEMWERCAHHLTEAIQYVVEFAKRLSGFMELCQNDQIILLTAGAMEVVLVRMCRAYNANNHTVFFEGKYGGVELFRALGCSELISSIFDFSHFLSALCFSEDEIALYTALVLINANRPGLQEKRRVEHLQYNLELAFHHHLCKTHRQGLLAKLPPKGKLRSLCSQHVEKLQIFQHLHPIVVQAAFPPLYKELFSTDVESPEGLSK
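Stable Schneider cell line, Gal4 DNA-binding domain fused to ROR gamma, UAS-luciferase. Cmpd 1 hr RT → CuSO4 700 uM final → 20 hr RT → luciferase reagent 10 min → luminescence.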
ELG1 repair inh: blocks ELG1-dependent DNA repair in HEK293T cells | 330,000 tested, 2.3% active | AID 504467 | HEK293T ELG1-luciferase reporter, luminescence, 16 h; DNA damage induced by 5-fluorouridine | Potency, µM (highest dose often 46.1 µM), inactives show top-dose activity change, negative = inhibition, hits mostly inhibitors; further: nearly all actives have a fitted effect of over 55% in size
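Overnight (16 hr) co-exposure of 2,000 cells/well to 5-fluorouridine and compound at 37 °C preceded detection. Luciferase was quantified via ONE-Glo luminescence; loss of signal denotes inhibition.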
DT40 TDP1 CPT: growth inhibition of DT40 Tdp1-/-;hTDP1 cells with camptothecin (screen for TDP1 inhibitors) | chicken DT40 Tdp1-/-;hTDP1 cells + 20 nM CPT, ATP luminescence, 48 h | Potency, µM (titrated, usually from 46.2 µM), for inactives: top-dose activity change, negative = growth inhibition, usual class: inhibitors | 420,000 tested, 12% active | AID 686979; further: nearly all actives have a fitted effect of over 55% in size
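Cell growth measured by CellTiter-Glo luminescence after a minimum 48 h, 37 C compound exposure with 20 nM CPT in Tdp1-knockout DT40 cells stably expressing hTDP1, seeded 400/well; qHTS titration format.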
An asterisk follows results filed as active; [ ] = remark or other dose. Rows were chosen to be rich in hits. Some 15% of all compounds tested hit in one or more screens of this group. The call rests on the fitted dose curve; in most records, active means well fitted curve in the direction sought with a large enough effect; inconclusive means small, poorly fitted or top-dose-only effect, or another doubt; inactive means no such curve, though single readings can be large; an effect the other way counts as inactive or inconclusive. On the % scale 0 is the no-effect control and ±100 the full control effect; potency means the concentration at half of the fitted maximal effect.

Screening COc1cc2c(cc1OC)CN(C(=O)c1ccc(OC)c(S(=O)(=O)N3CCCC3)c1)CC2 returned TDP1 cell noCPT 29µM*, ALOX12 inh 7%, ELG1 repair inh -7% and DT40 TDP1 CPT inconclusive.
`Cc1nc2c(c(-c3ccc(O)cc3)n1)CN(C(=O)c1ccc(Cl)nc1)CCC2` gave ALOX12 inh -8%.
For CC(C)(C)c1ccc(CN2N=Nc3ccccc3S2(=O)=O)cc1 the results were Gal4-VP16 FLuc 1.6µM*, TDP1 cell noCPT 7.3µM*, ALOX12 inh inconclusive, RORgamma inh 23%, ELG1 repair inh inconclusive and DT40 TDP1 CPT 5.8µM*.
For COc1ccccc1NC(=O)NC[C@H]1O[C@H](Cc2cc(-c3cccc(O)c3)on2)CC[C@@H]1O the results were ALOX12 inh 48%.
Screening COc1ccc(-c2cc3nc(C)c(CCC(=O)Nc4ccccc4C(C)=O)c(C)n3n2)c(OC)c1 returned TDP1 cell noCPT -18%, ALOX12 inh -18% and DT40 TDP1 CPT 10%.
`COCCCNc1oc(-c2cccc3ccccc23)nc1C#N` gave ALOX12 inh -25%.
CCC(=O)Nc1ccc(O)c(-c2nc3cc(CC)ccc3o2)c1 was read as ALOX12 inh 38%.
`CCN(CCNC(=O)C1CCCN(Cc2nc(-c3ccc(OC)cc3)oc2C)C1)c1ccccc1` (configuration not stated) gave Gal4-VP16 FLuc inconclusive, TDP1 cell noCPT 23µM*, ALOX12 inh 0%, RORgamma inh inconclusive, ELG1 repair inh inconclusive and DT40 TDP1 CPT 16µM*.
`O=C(CCN1CCC(c2ccccc2)C1)c1ccco1` (configuration not stated) gave ALOX12 inh -23%.
`CN1CC(=O)N(C)c2ncn(Cc3ccccc3)c2C1=O` gave Gal4-VP16 FLuc -8%[0.365 µM], TDP1 cell noCPT 6%, ALOX12 inh -1%, RORgamma inh 4.5µM*, ELG1 repair inh 9% and DT40 TDP1 CPT -2%.
`CNc1nc(-c2ccc(Cl)cc2)cs1` gave Gal4-VP16 FLuc 6%, TDP1 cell noCPT inconclusive, ALOX12 inh -1%, RORgamma inh 1%, ELG1 repair inh inconclusive and DT40 TDP1 CPT -19%.
For COc1ccccc1-c1cc(-c2cc(Cl)ccc2O)n[nH]1 the results were Gal4-VP16 FLuc -22%, TDP1 cell noCPT -9%, ALOX12 inh -1%, RORgamma inh -45%[10 µM], ELG1 repair inh inconclusive and DT40 TDP1 CPT -4%.
`Cc1ccc(C(=O)Nc2ccc3c(c2)OCCO3)c(C)c1` gave Gal4-VP16 FLuc 4.5µM*, TDP1 cell noCPT inconclusive, ALOX12 inh 0%, RORgamma inh 3.2µM*, ELG1 repair inh inconclusive and DT40 TDP1 CPT inconclusive.
For Cc1ccc2[nH]c(C)c(CC(=O)NCC(F)(F)F)c2c1 the results were ALOX12 inh 13%.

Source: PubChem BioAssay (National Center for Advancing Translational Sciences (NCATS))
